Of roughly 8,800 targets only a part is listed; those with a hit were picked by preference. About 0.5% of all pairs of compound and target were hits.
How the values were obtained:
Experiment in all cases: log2 fold change, soluble protein after heating vs DMSO (PISA); higher = thermal stabilisation; K562 lysate, 10 uM; active = over 0.2 and 3.5 SD of the protein, either way, in both replicates (recomputed)
[1] = compound: CCCS(=O)(=O)Nc1ccc(F)c(C(=O)c2c[nH]c3ncc(-c4ccc(Cl)cc4)cc23)c1F [vemurafenib]
Procedure, shortened: (§1)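 Values give the log-two fold change in thermal stability against solvent controls, from duplicates. Crude K562 extract at 1 mg/mL protein, made by dounce homogenisation in PBS pH 7.4 with 1 mM MgCl2, was treated with 10 μM compound for 30 min. After 3 min heating across 48°C-58°C, aliquots were pooled, adjusted to 0.5% NP-40 at 4°C and centrifuged at 21,000xg for 90 min. The supernatant was measured by TMTpro 16plex LC-MS/MS with channel sums equalised.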

[2] = compound: CCCS(=O)(=O)Nc1ccc(F)c(C(=O)c2c[nH]c3ncc(Cl)cc23)c1F
Procedure, shortened: as §1

[3] = compound: CCN(CCCOc1ccc2c(Nc3cc(CC(=O)Nc4cccc(F)c4)[nH]n3)ncnc2c1)CCOP(=O)(O)O [barasertib]
Procedure, shortened: as §1

[4] = compound: CC[C@@H]1C(=O)N(C)c2cnc(Nc3ccc(C(=O)N[C@H]4CC[C@H](N5CCN(CC6CC6)CC5)CC4)cc3OC)nc2N1C(C)C [volasertib]
Procedure, shortened: as §1

[5] = compound: CCn1c(C(=O)N(C2CC2)C2CC2)cc2c3c(ncn3C)c(Nc3cc(C)n(C)n3)nc21
Procedure, shortened: as §1

[6] = compound: CN1CCC(CNc2ccc3ncc(-c4cccc(OC(F)(F)F)c4)n3n2)CC1
Procedure, shortened: as §1

[7] = compound: CN1CCN(CCOc2cc(OC3CCOCC3)c3c(Nc4c(Cl)ccc5c4OCO5)ncnc3c2)CC1 [saracatinib]
Procedure, shortened: as §1

[8] = compound: CN1CCN(c2nc(C3=C(c4c[nH]c5ccccc45)C(=O)NC3=O)c3ccccc3n2)CC1 [sotrastaurin]
Procedure, shortened: as §1

[9] = compound: CN1CC[C@H](c2c(O)cc(O)c3c(=O)cc(-c4ccccc4Cl)oc23)[C@H](O)C1 [alvocidib]
Procedure, shortened: as §1

[10] = compound: CN1CCc2c(c3ccccc3n2Cc2ccc(C(=O)NO)cc2)C1 [Tubastatin A]
Procedure, shortened: as §1

[11] = compound: CNC(=O)c1ccc(Nc2ncc(C(F)(F)F)c(NCc3nccnc3N(C)S(C)(=O)=O)n2)cc1 [defactinib]
Procedure, shortened: as §1

[12] = compound: CNc1nc(-c2ccc3c(N)n[nH]c3c2)cc(N2C[C@@H](C(=O)NC3CCCCC3)CC[C@H]2C)n1
Procedure, shortened: as §1

[13] = compound: COC(=O)N[C@@H](C)CNc1nccc(-c2cn(C(C)C)nc2-c2cc(Cl)cc(NS(C)(=O)=O)c2F)n1 [encorafenib]
Procedure, shortened: as §1

[14] = compound: COC(=O)[C@H](CCSC)NC(=O)C1=C(C=C(C=C1)NC[C@H](CS)N)C2=CC=CC=C2
Procedure, shortened: as §1

[15] = compound: COc1cc(Nc2ncc3c(n2)-c2ccc(Cl)cc2C(c2c(F)cccc2OC)=NC3)ccc1C(=O)O [alisertib]
Procedure, shortened: as §1

[16] = compound: COc1cc2nc(-c3cc(F)ccc3O)nc(N[C@@H]3CNC[C@H]3C(C)(C)O)c2cc1OC
Procedure, shortened: as §1

[17] = compound: COc1cc2ncnc(Nc3ccc(F)c(Cl)c3)c2cc1OCCCN1CCOCC1 [gefitinib]
Procedure, shortened: as §1

[18] = compound: CC[C@@H]1C(=O)N(C)c2cnc(Nc3ccc(C(=O)NC4CCN(C)CC4)cc3OC)nc2N1C1CCCC1
Procedure, shortened: as §1

[19] = compound: CCn1cc(-c2ccnc3[nH]c(-c4cccc(CN(C)C)c4)cc23)c(-c2ccc(NC(=O)N(C)C)cc2)n1
Procedure, shortened: as §1

[20] = compound: CNC(=O)C1=CC=CC=C1NC2=NC(=NC=C2Cl)NC3=C(C=C(C=C3)N4CCOCC4)OC
Procedure, shortened: as §1

Measured: log2 fold change

CSNK1D (UniProt P48730)
inactive: [1] -0.04 | [2] -0.044 | [3] -0.092 | [4] -0.191 | [5] 0.025 | [6] 0.255 | [7] -0.039 | [8] 0.058 | [9] 0.244 | [10] -0.085 | [11] 0.103 | [12] -0.091 | [13] 0.041 | [14] 0.013 | [15] 0 | [16] -0.131 | [17] -0.023

CTPS2 (UniProt Q9NRF8)
inactive: [1] 0.002 | [2] 0.01 | [3] 0.015 | [18] -0.028 | [4] -0.009 | [5] 0.011 | [19] -0.041 | [6] 0.058 | [7] 0.012 | [8] -0.044 | [9] -0.01 | [10] 0.015 | [20] -0.009 | [11] 0.01 | [12] -0.006 | [13] 0.01 | [14] -0.043 | [15] -0.017 | [16] 0.011 | [17] 0.011

DCTN1 (UniProt Q14203)
Chain of UniProt Q14203 (Q14203 whole entry, looked up): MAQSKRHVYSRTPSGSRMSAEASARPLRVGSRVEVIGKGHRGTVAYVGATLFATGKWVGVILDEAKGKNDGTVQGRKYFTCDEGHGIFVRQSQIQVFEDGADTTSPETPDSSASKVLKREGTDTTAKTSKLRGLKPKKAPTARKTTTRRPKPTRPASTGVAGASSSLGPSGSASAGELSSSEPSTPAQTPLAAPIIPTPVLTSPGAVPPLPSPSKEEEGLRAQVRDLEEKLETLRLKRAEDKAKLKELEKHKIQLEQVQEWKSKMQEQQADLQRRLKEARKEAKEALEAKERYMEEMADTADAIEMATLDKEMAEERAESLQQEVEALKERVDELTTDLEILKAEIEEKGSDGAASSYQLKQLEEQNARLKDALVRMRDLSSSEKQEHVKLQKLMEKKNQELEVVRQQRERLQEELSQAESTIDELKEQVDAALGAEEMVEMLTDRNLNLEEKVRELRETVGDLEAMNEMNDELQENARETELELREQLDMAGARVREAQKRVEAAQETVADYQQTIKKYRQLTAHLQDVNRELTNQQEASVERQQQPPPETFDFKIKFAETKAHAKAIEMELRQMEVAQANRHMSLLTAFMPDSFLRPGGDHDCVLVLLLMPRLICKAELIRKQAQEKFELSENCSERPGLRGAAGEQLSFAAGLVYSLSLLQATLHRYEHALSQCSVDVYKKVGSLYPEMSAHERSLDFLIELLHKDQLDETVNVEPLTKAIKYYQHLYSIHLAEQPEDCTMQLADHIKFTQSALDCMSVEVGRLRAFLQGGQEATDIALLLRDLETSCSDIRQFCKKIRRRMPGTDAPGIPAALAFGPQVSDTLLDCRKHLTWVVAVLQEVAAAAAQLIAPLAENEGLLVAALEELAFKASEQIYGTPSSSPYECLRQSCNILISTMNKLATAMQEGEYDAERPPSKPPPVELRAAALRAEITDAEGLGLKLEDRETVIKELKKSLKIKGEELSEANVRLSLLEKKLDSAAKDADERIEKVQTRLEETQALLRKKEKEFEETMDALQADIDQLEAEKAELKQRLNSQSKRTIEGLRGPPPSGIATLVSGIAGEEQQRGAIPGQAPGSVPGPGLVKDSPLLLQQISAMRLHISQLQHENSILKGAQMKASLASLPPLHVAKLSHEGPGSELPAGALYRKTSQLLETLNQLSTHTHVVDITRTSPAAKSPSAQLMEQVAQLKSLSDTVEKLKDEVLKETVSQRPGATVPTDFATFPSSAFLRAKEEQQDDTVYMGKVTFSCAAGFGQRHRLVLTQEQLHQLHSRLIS
inactive: [1] -0.025 | [2] 0.008 | [3] 0.021 | [18] -0.021 | [4] -0.048 | [5] 0.002 | [19] 0.034 | [6] -0.034 | [7] 0.029 | [8] -0.003 | [9] 0.03 | [10] -0.048 | [20] 0.009 | [11] 0.008 | [12] -0.02 | [13] 0.008 | [14] 0.119 | [15] -0.019 | [16] 0.01 | [17] -0.002

CSNK1A1 (UniProt P48729)
inactive: [1] -0.044 | [2] 0.017 | [3] -0.003 | [18] 0.078 | [4] -0.066 | [5] 0.097 | [19] 0.065 | [6] 0.171 | [7] 0.02 | [8] 0.048 | [9] 0.007 | [10] -0.105 | [11] 0.077 | [12] 0.019 | [13] 0.081 | [14] -0.005 | [16] 0.049 | [17] -0.005

CNOT4 isoform 9 (UniProt O95628)
Chain of UniProt O95628 (O95628 whole entry, looked up): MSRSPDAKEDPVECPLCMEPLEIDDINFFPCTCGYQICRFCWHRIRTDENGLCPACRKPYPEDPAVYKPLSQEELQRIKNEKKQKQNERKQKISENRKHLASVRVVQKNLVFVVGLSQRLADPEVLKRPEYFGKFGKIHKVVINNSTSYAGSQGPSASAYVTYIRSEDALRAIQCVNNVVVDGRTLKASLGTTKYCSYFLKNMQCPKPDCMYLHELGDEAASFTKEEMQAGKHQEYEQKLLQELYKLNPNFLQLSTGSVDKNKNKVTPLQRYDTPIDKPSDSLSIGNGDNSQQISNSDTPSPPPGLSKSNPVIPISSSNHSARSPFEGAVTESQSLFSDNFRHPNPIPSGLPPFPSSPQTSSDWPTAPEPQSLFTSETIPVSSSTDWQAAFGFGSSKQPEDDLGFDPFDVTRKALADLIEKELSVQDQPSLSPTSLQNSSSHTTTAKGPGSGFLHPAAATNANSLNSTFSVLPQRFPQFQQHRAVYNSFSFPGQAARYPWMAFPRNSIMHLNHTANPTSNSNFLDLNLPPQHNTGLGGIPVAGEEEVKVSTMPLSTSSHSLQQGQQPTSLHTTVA
inactive: [1] 0.027 | [2] 0.014 | [3] -0.195 | [18] 0.028 | [4] -0.03 | [5] 0.015 | [6] 0.22 | [7] 0.1 | [8] 0.075 | [9] -0.351 | [10] 0.04 | [20] -0.087 | [11] -0.085 | [12] -0.047 | [13] 0.037 | [14] 0.003 | [16] 0.002
active: [19] -1.23

CLCN3 isoform 2 (UniProt P51790)
inactive: [1] -0.015 | [2] 0.052 | [3] -0.004 | [18] 0.003 | [4] -0.022 | [5] -0.024 | [19] -0.039 | [6] 0.013 | [7] -0.018 | [8] 0.054 | [9] -0.02 | [10] 0.02 | [20] 0.024 | [11] -0.015 | [12] 0.033 | [13] 0.041 | [14] 0.022 | [15] -0.007 | [16] -0.002 | [17] 0.005

CHEK2 (UniProt O96017)
active: [20] 0.207
inactive: [1] -0.059 | [2] 0.042 | [3] 0.087 | [18] -0.06 | [4] -0.044 | [5] 0.051 | [19] 0.08 | [6] -0.057 | [7] -0.036 | [8] 0 | [9] 0.093 | [10] -0.007 | [11] 0.022 | [12] -0.085 | [13] -0.022 | [14] 0.092 | [15] 0 | [16] -0.052 | [17] 0.09

COASY isoform 2 (UniProt Q13057)
inactive: [1] 0.076 | [2] 0.017 | [3] 0.011 | [18] -0.075 | [4] -0.098 | [5] 0.034 | [19] -0.063 | [6] 0.038 | [7] 0.021 | [8] 0.079 | [9] 0.015 | [10] -0.124 | [20] -0.003 | [11] 0.064 | [12] -0.023 | [13] -0.012 | [14] 0.032 | [15] 0.023 | [16] -0.025 | [17] -0.005

DENND1B (UniProt Q6P3S1)
inactive: [1] 0.128 | [2] -0.036 | [3] 0.01 | [4] -0.05 | [5] -0.134 | [19] 0.022 | [6] -0.024 | [7] -0.018 | [8] 0.04 | [9] 0.074 | [10] 0.152 | [20] -0.105 | [11] 0.099 | [12] 0.023 | [15] -0.146 | [16] -0.226 | [17] -0.102

DDX39A (UniProt O00148)
inactive: [1] 0.021 | [2] 0.021 | [3] 0.047 | [18] -0.049 | [4] -0.071 | [5] -0.028 | [19] -0.041 | [6] -0.027 | [7] -0.032 | [8] -0.002 | [9] -0.017 | [10] -0.171 | [20] -0.006 | [11] 0.003 | [12] -0.025 | [13] 0.001 | [14] 0.163 | [15] -0.026 | [16] 0.004 | [17] 0.009

CHURC1 isoform 2 (UniProt Q8WUH1)
Chain of UniProt Q8WUH1 (Q8WUH1 whole entry, looked up): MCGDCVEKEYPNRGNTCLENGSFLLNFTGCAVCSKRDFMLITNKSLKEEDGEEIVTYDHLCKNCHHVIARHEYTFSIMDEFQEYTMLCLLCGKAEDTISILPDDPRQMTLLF
inactive: [1] 0.019 | [2] -0.166 | [3] 0.194 | [18] 0.038 | [4] 0.129 | [5] 0.018 | [19] -0.108 | [6] 0.024 | [7] -0.071 | [8] -0.013 | [9] 0.002 | [10] 0.002 | [20] 0 | [11] 0.051 | [12] 0.024 | [13] -0.068 | [14] -0.005 | [15] 0.013 | [16] -0.145 | [17] -0.025

CLASP2 (UniProt O75122)
Chain of UniProt O75122 (O75122 whole entry, looked up): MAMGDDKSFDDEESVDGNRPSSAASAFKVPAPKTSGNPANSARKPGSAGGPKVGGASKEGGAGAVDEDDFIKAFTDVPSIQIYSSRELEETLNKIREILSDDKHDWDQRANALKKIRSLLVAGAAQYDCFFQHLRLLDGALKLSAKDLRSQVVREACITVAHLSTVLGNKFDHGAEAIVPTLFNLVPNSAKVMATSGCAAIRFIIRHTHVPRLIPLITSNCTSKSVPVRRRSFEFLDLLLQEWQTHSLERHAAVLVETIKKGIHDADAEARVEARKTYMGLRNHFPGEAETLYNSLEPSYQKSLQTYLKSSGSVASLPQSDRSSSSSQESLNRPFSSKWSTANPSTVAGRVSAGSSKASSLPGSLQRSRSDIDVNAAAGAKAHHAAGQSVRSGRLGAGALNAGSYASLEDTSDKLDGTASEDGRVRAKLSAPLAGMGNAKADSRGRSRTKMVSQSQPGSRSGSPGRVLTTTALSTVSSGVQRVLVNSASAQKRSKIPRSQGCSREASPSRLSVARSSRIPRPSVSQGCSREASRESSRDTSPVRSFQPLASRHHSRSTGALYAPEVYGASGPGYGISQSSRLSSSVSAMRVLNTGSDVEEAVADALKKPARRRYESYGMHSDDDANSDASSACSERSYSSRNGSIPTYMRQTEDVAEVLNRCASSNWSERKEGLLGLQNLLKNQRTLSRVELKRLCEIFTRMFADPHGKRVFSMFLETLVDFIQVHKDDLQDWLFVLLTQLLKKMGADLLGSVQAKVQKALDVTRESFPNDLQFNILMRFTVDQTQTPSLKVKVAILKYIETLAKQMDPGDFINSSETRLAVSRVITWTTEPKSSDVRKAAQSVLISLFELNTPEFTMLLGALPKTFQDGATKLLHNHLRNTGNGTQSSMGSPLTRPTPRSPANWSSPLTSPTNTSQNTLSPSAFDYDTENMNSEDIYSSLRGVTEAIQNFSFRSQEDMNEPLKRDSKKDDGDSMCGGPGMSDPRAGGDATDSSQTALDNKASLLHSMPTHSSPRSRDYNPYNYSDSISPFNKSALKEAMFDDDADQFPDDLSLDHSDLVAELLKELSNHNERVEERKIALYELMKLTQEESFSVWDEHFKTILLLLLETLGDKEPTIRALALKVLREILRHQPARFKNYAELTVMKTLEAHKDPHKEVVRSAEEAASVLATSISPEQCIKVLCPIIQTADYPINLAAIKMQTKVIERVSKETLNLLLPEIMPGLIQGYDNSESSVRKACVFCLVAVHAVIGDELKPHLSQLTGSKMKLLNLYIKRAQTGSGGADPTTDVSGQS
inactive: [1] 0.241 | [2] 0.072 | [3] -0.015 | [18] 0.021 | [4] -0.052 | [5] -0.098 | [19] -0.077 | [6] 0.073 | [8] 0.18 | [9] -0.139 | [10] -0.066 | [11] 0.002 | [13] 0.058 | [14] -0.071 | [15] 0.182 | [16] 0.037 | [17] -0.047

DDAH1 (UniProt O94760)
inactive: [1] 0.054 | [2] 0.071 | [18] 0.04 | [4] 0.068 | [5] 0.061 | [19] -0.068 | [6] -0.051 | [8] -0.022 | [9] 0.015 | [10] 0.007 | [20] 0.037 | [11] 0.014 | [12] -0.002 | [13] 0 | [14] 0.009 | [16] 0.003
active: [7] -0.308

DNAH5 (UniProt Q8TE73)
inactive: [1] 0.007 | [2] 0.074 | [3] 0.006 | [4] 0.02 | [5] -0.035 | [6] 0.122 | [7] 0.007 | [9] -0.189 | [10] 0.073 | [20] -0.032 | [11] -0.014 | [12] -0.051 | [15] -0.029 | [16] -0.019 | [17] 0.052
active: [19] -0.481

CUX1 isoform 2 (UniProt Q13948)
Chain of UniProt Q13948 (Q13948 whole entry, looked up): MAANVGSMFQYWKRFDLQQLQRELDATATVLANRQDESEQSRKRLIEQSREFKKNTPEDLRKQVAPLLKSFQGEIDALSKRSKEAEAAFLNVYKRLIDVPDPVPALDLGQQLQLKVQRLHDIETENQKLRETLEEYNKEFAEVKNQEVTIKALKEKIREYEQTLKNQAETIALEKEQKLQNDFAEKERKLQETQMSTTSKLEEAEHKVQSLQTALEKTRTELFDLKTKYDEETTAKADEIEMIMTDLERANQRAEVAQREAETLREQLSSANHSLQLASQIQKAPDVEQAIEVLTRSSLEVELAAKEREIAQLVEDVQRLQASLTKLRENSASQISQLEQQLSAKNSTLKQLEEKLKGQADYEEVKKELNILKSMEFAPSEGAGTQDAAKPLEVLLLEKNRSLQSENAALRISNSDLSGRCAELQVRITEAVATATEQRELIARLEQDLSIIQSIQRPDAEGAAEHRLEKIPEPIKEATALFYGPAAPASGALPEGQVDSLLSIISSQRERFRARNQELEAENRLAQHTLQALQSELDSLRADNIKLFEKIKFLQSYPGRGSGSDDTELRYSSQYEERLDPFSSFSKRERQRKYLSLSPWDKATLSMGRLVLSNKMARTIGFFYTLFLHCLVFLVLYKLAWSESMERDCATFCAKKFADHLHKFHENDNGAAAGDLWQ
inactive: [1] 0.013 | [2] 0.084 | [18] -0.087 | [4] -0.001 | [5] 0.019 | [19] 0.06 | [6] -0.34 | [7] -0.054 | [8] 0.081 | [9] -0.035 | [10] 0.016 | [20] 0.033 | [11] 0.085 | [12] -0.028 | [13] 0.067 | [14] -0.022 | [16] 0.071

DENND6A (UniProt Q8IWF6)
inactive: [1] 0.025 | [2] 0.033 | [3] 0.066 | [18] 0.029 | [4] -0.062 | [5] 0.019 | [19] 0.017 | [6] 0.004 | [7] -0.012 | [8] -0.027 | [9] -0.009 | [10] -0.072 | [20] -0.006 | [11] 0.007 | [12] 0.103 | [13] 0.007 | [14] -0.134 | [15] 0.059 | [16] -0.024 | [17] 0.047

CNNM2 (UniProt Q9H8M5)
Chain of UniProt Q9H8M5 (Q9H8M5 whole entry, looked up): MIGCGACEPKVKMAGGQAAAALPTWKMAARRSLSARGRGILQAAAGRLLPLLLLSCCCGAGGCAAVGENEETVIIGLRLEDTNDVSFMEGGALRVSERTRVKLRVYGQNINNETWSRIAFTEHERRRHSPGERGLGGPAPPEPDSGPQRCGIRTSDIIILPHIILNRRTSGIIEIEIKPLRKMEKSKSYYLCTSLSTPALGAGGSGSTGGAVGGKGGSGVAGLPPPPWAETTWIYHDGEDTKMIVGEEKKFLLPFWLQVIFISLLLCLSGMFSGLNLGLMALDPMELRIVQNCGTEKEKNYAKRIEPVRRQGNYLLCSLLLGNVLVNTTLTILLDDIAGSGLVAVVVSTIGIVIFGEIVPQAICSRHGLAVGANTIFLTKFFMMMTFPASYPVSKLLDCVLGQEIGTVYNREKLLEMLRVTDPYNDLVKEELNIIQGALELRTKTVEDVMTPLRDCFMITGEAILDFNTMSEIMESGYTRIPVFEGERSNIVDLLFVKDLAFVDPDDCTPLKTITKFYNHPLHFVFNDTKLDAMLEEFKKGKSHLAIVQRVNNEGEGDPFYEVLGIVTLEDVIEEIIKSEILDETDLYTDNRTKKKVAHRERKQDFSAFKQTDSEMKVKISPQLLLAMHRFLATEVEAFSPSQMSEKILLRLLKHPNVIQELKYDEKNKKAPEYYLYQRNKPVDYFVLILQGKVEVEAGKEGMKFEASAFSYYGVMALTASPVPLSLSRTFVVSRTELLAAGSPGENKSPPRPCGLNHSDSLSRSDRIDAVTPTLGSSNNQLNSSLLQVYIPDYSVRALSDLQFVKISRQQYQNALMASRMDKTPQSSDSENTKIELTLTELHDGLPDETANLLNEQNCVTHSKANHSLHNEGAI
inactive: [1] 0.025 | [2] 0.024 | [18] 0 | [4] -0.043 | [5] -0.091 | [19] -0.059 | [6] 0.036 | [7] -0.039 | [8] 0.091 | [9] -0.049 | [10] -0.105 | [20] 0.007 | [11] 0.065 | [12] -0.01 | [13] -0.048 | [14] 0.033 | [16] -0.003
